Measured values taken from PubChem BioAssay AID1159580 (chemical genetic matrix, 2015).
Out of some 5,500 compounds screened, about 2,000 (36%) were called active. About 18% were inconclusive and are not listed. Rule as the data show it: active = normalized growth mostly below about 0.91 (no sharp cut-off); inconclusive = no clear call, values can overlap the other calls; inactive = mostly above about 0.92. The list shows a part of the results.

Assay: chemical genetic growth profiling, strain panel (AID 1159580);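 also: tested at 20 µM; growth read once vehicle control cultures reached saturation at 30 °C; 1 = growth at the plate median or of vehicle wells; lower values mean less growth of the strain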
Conditions: growth OD
[1] = S. cerevisiae deletion strains, locus YHR030C, strain SLT2, hits give low values
[2] = S. cerevisiae deletion strains, locus YHR079C, strain IRE1, hits give low values
[3] = S. cerevisiae deletion strains, locus YJL095W, strain BCK1, hits give low values
[4] = S. cerevisiae deletion strains, locus YJR066W, strain TOR1, hits give low values
[5] = S. cerevisiae deletion strains, locus YLR113W, strain HOG1, hits give low values
[6] = S. cerevisiae deletion strains, locus YNL183C, strain NPR1, hits give low values
[7] = S. cerevisiae deletion strains, locus YOR231W, strain MKK1, hits give low values
[8] = S. cerevisiae deletion strains, locus YPL256C, strain CLN2, hits give low values
[9] = S. cerevisiae deletion strains, locus YAL013W, strain DEP1, hits give low values
[10] = S. cerevisiae deletion strains, locus YDR150W, strain NUM1, hits give low values
[11] = S. cerevisiae deletion strains, locus YGR078C, strain PAC10, hits give low values
[12] = S. cerevisiae deletion strains, locus YJR075W, strain HOC1, hits give low values
[13] = S. cerevisiae deletion strains, locus YMR263W, strain SAP30, hits give low values
[14] = S. cerevisiae deletion strains, locus YMR307W, strain GAS1, hits give low values
[15] = S. cerevisiae deletion strains, locus YPL055C, strain LGE1, hits give low values

Measured: normalized growth

Clc1ccc2c(c1)CCc1cccnc1C2=C1CCNCC1
inactive: [1] 0.968 | [2] 0.986 | [3] 1.04 | [4] 0.932 | [5] 1.03 | [6] 0.965 | [7] 0.992 | [8] 0.972

O=C1CCCCC/C=C/CCCCCCCCO1
inactive: [9] 0.986 | S. cerevisiae deletion strains, locus YBR021W, strain FUR4, hits give low values 1.01 | S. cerevisiae deletion strains, locus YBR229C, strain ROT2, hits give low values 1 | S. cerevisiae deletion strains, locus YCL029C, strain bik1, hits give low values 1 | S. cerevisiae deletion strains, locus YDL035C, strain GPR1, hits give low values 0.988 | S. cerevisiae deletion strains, locus YDL074C, strain BRE1, hits give low values 0.949 | S. cerevisiae deletion strains, locus YDL101C, strain DUN1, hits give low values 0.994 | S. cerevisiae deletion strains, locus YDL134C, strain PPH21, hits give low values 0.999 | S. cerevisiae deletion strains, locus YDL185W, strain tfp1, hits give low values 0.999 | S. cerevisiae deletion strains, locus YDL192W, strain arf1, hits give low values 0.997 | S. cerevisiae deletion strains, locus YDR101C, strain arx1, hits give low values 0.979 | [10] 1.01 | S. cerevisiae deletion strains, locus YDR162C, strain NBP2, hits give low values 1 | S. cerevisiae deletion strains, locus YDR318W, strain mcm21, hits give low values 0.985 | S. cerevisiae deletion strains, locus YDR388W, hits give low values 0.99 | S. cerevisiae deletion strains, locus YDR502C, strain sam2, hits give low values 0.969 | S. cerevisiae deletion strains, locus YEL061C, strain CIN8, hits give low values 0.999 | S. cerevisiae deletion strains, locus YER110C, hits give low values 0.992 | S. cerevisiae deletion strains, locus YER155C, strain BEM2, hits give low values 1 | S. cerevisiae deletion strains, locus YER167W, strain BCK2, hits give low values 0.974 | S. cerevisiae deletion strains, locus YGL078C, strain dbp3, hits give low values 1 | S. cerevisiae deletion strains, locus YGL086W, strain mad1, hits give low values 0.988 | S. cerevisiae deletion strains, locus YGL248W, strain PDE1, hits give low values 1 | [11] 0.946 | S. cerevisiae deletion strains, locus YGR135W, strain pre9, hits give low values 0.956 | S. cerevisiae deletion strains, locus YGR229C, strain SMI1, hits give low values 0.893 | S. cerevisiae deletion strains, locus YGR252W, strain gcn5, hits give low values 0.999 | [1] 0.999 | S. cerevisiae deletion strains, locus YHR079C, strain IRE1 (second series), hits give low values 0.995 | S. cerevisiae deletion strains, locus YHR094C, strain hxt1, hits give low values 0.997 | S. cerevisiae deletion strains, locus YHR129C, strain ARP1, hits give low values 0.988 | S. cerevisiae deletion strains, locus YHR200W, strain rpn10, hits give low values 1 | S. cerevisiae deletion strains, locus YIL066C, strain RNR3, hits give low values 0.985 | S. cerevisiae deletion strains, locus YIL073C, strain SPO22, hits give low values 1.01 | S. cerevisiae deletion strains, locus YIL125W, strain kgd1, hits give low values 0.985 | S. cerevisiae deletion strains, locus YIR030C, strain dcg1, hits give low values 1 | [3] 0.924 | S. cerevisiae deletion strains, locus YJL134W, strain LCB3, hits give low values 1 | S. cerevisiae deletion strains, locus YJL168C, strain set2, hits give low values 0.988 | S. cerevisiae deletion strains, locus YJL187C, strain SWE1 (second series), hits give low values 1 | S. cerevisiae deletion strains, locus YJR043C, strain POL32, hits give low values 0.953 | [12] 0.944 | S. cerevisiae deletion strains, locus YKL009W, strain mrt4, hits give low values 1.01 | S. cerevisiae deletion strains, locus YKL068W, hits give low values 1 | S. cerevisiae deletion strains, locus YKL085W, strain MDH1 (second series), hits give low values 1.01 | S. cerevisiae deletion strains, locus YKL085W, strain MDH1, hits give low values 1.01 | S. cerevisiae deletion strains, locus YKL190W, strain CNB1, hits give low values 1 | S. cerevisiae deletion strains, locus YKR001C, strain vps1, hits give low values 0.948 | S. cerevisiae deletion strains, locus YLR039C, strain RIC1, hits give low values 0.869 | S. cerevisiae deletion strains, locus YLR058C, strain SHM2, hits give low values 1 | S. cerevisiae deletion strains, locus YLR102C, strain apc9, hits give low values 0.997 | S. cerevisiae deletion strains, locus YLR262C, strain YPT6, hits give low values 0.859 | S. cerevisiae deletion strains, locus YLR268W, strain sec22, hits give low values 0.975 | S. cerevisiae deletion strains, locus YLR330W, strain CHS5, hits give low values 1.01 | S. cerevisiae deletion strains, locus YLR342W, strain FKS1 (second series), hits give low values 0.968 | S. cerevisiae deletion strains, locus YLR371W, strain rom2, hits give low values 0.999 | S. cerevisiae deletion strains, locus YLR418C, strain cdc73, hits give low values 0.848 | S. cerevisiae deletion strains, locus YML016C, strain PPZ1, hits give low values 1.01 | S. cerevisiae deletion strains, locus YML032C, strain rad52, hits give low values 0.983 | S. cerevisiae deletion strains, locus YML124C, strain tub3, hits give low values 0.995 | S. cerevisiae deletion strains, locus YMR078C, strain ctf18, hits give low values 0.99 | S. cerevisiae deletion strains, locus YMR223W, strain ubp8, hits give low values 0.973 | [13] 0.97 | [14] 0.898 | S. cerevisiae deletion strains, locus YNL067W, strain RPL9B, hits give low values 1.01 | S. cerevisiae deletion strains, locus YNL128W, strain TEP1, hits give low values 0.978 | S. cerevisiae deletion strains, locus YNL153C, strain GIM3, hits give low values 0.972 | S. cerevisiae deletion strains, locus YNL233W, strain BNI4, hits give low values 0.943 | S. cerevisiae deletion strains, locus YNL250W, strain rad50, hits give low values 0.99 | S. cerevisiae deletion strains, locus YNL271C, strain bni1, hits give low values 0.991 | S. cerevisiae deletion strains, locus YNL298W, strain CLA4, hits give low values 0.993 | S. cerevisiae deletion strains, locus YNL307C, strain MCK1, hits give low values 0.958 | S. cerevisiae deletion strains, locus YNL322C, strain KRE1, hits give low values 1 | S. cerevisiae deletion strains, locus YNR052C, strain pop2, hits give low values 1.01 | S. cerevisiae deletion strains, locus YOL006C, strain TOP1, hits give low values 0.936 | S. cerevisiae deletion strains, locus YOL012C, strain htz1 0.561 | S. cerevisiae deletion strains, locus YOL147C, strain pex11, hits give low values 1.01 | S. cerevisiae deletion strains, locus YOR061W, strain CKA2, hits give low values 1.01 | S. cerevisiae deletion strains, locus YOR069W, strain VPS5, hits give low values 1 | S. cerevisiae deletion strains, locus YOR136W, strain idh2, hits give low values 0.992 | S. cerevisiae deletion strains, locus YOR144C, strain elg1, hits give low values 1 | S. cerevisiae deletion strains, locus YOR184W, strain ser1, hits give low values 0.955 | S. cerevisiae deletion strains, locus YOR316C, strain cot1, hits give low values 0.999 | [15] 0.996 | S. cerevisiae deletion strains, locus YPL241C, strain CIN2, hits give low values 1.01 | S. cerevisiae deletion strains, locus YPR119W, strain clb2, hits give low values 0.994 | S. cerevisiae deletion strains, locus YPR141C, strain kar3, hits give low values 0.991 | S. cerevisiae deletion strains, locus YPR163C, strain tif3, hits give low values 1.01 | S. cerevisiae deletion strains, locus YPR167C, strain met16, hits give low values 1 | S. cerevisiae deletion strains, strain wtn01, hits give low values 0.96 | S. cerevisiae strains, strain wild type, hits give low values 0.97

COC(=O)[C@@H]1C[C@H](OC(C)=O)C(=O)[C@H]2[C@@]1(C)CC[C@H]1C(=O)O[C@H](c3ccoc3)C[C@]21C
inactive: [1] 1 | [2] 0.994 | [3] 1 | [4] 0.936 | [5] 1.03 | [6] 0.957 | [7] 0.985 | [8] 1.01

NC(N)=NCCSSCCN=C(N)N
inactive: [9] 0.949 | S. cerevisiae deletion strains, locus YAL040C, strain CLN3, hits give low values 0.948 | S. cerevisiae deletion strains, locus YCL061C, strain MRC1 (second series), hits give low values 0.979 | [10] 0.988 | S. cerevisiae deletion strains, locus YDR363W, strain ESC2, hits give low values 0.941 | S. cerevisiae deletion strains, locus YER002W, strain NOP16, hits give low values 0.992 | [11] 0.973 | [12] 0.967 | [13] 0.981 | [14] 0.977 | S. cerevisiae deletion strains, locus YNL175C, strain NOP13, hits give low values 0.981 | S. cerevisiae deletion strains, locus YNL197C, strain WHI3, hits give low values 0.972 | S. cerevisiae deletion strains, locus YNL224C, strain SQS1, hits give low values 1.01 | S. cerevisiae deletion strains, locus YOR083W, strain WHI5 (second series), hits give low values 0.963 | [15] 0.983
